This is an account of results in PubChem BioAssay (Tox21).

Where “and” joins values, the source holds several entries; their conditions need not be identical. Equal entries are not always repeated. Results filed as inconclusive are left out. Some compounds were tested as several samples or in several runs, with calls that do not always agree. Calls of active or inactive are those of the source. Unless noted, calls come from the whole dose curve; as a rule, active = well fitted curve in the direction sought with a large enough effect in the repeat runs; inconclusive = weak or mixed curves; inactive = no such curve, though single readings can be large; an effect the other way counts as inactive or inconclusive.

Experiment [1] is described as follows: qHTS RealTime-Glo MT Cell Viability Assay in HEK293 cells - 0 hour (AID 1224880). Note: top concentration of the series differs between compounds; nearly all actives have a fitted effect of over 45% in size. A digest of the protocol: (§1)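 600 HEK293 cells per well, dispensed already mixed with RealTime-Glo MT reagents. Compound dosing came 5 h later. The same wells were read for luminescence at 0, 8, 16, 24, 32 and 40 h of exposure at 37 C.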
In general terms: In qHTS, concentration-response curves come from the screen itself.

Experiment [2] is described as follows: A CellTox Green Cytotoxicity Assay to monitor cytotoxicity in HEK293 cells - 32 hour (AID 1224881). Note: nearly all actives have a fitted effect of over 40% in size. Note: potency is the fitted concentration of half-maximal effect. The procedure, abridged:
(§2)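 Dead-cell fluorescence measured kinetically: asymmetric cyanine dye, HEK293, 600 cells/well, 5 h settle, 23 nL cpd/DMSO, 37 C, reads 0–40 h every 8 h.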

The nature of experiment [3]: A CellTox Green Cytotoxicity Assay to monitor cytotoxicity in HepG2 cells - 0 hour (AID 1224882). Note: nearly all actives have a fitted effect of over 35% in size. A digest of the protocol:
(§3)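 First, HepG2 cells (600/well) mixed with reagent were plated; second, after 5 h at 37 C they received compounds via pintool; third, fluorescence was measured at 0 h through 40 h at 8 h intervals.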

The nature of experiment [4]: A CellTox Green Cytotoxicity Assay to monitor cytotoxicity in HepG2 cells - 32 hour (AID 1224883). Note: nearly all actives have a fitted effect of over 50% in size. The procedure, abridged: as §3
The nature of experiment [5]: A CellTox Green Cytotoxicity Assay to monitor cytotoxicity in HEK293 cells - 8 hour (AID 1224884). Note: nearly all actives have a fitted effect of over 35% in size. The procedure, abridged:
as §2

Experiment [6] can be described thus: qHTS RealTime-Glo MT Cell Viability Assay in HEK293 cells - 24 hour (AID 1224886). Note: nearly all actives have a fitted effect of over 50% in size. Note: potency is the fitted concentration of half-maximal effect. The procedure, abridged:
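HEK293 cells were seeded at 600 cells/well together with NanoLuc luciferase and cell-permeant prosubstrate, preincubated 5 h at 37 C/5% CO2, then given compound in DMSO by pintool. Luminescence from viable-cell prosubstrate reduction was read repeatedly over 40 h.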

A short description of experiment [7]: qHTS RealTime-Glo MT Cell Viability Assay in HEK293 cells - 8 hour (AID 1224887). Note: top concentration of the series differs between compounds; nearly all actives have a fitted effect of over 50% in size. A digest of the protocol:
as §1

Experiment [8] can be described thus: A CellTox Green Cytotoxicity Assay to monitor cytotoxicity in HEK293 cells - 16 hour (AID 1224888). Note: nearly all actives have a fitted effect of over 35% in size. A digest of the protocol: as §2
Experiment [9] is described as follows: qHTS RealTime-Glo MT Cell Viability Assay in HepG2 cells - 0 hour (AID 1224889). Note: nearly all actives have a fitted effect of over 50% in size. The procedure, abridged: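 HepG2 cells were seeded at 600 cells/well together with NanoLuc luciferase and a cell-permeant prosubstrate, preincubated 5 h at 37 C/5% CO2, then pin-dosed with compounds in DMSO. Nonlytic luminescence from viable cells was read at each time point.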

A short description of experiment [10]: A CellTox Green Cytotoxicity Assay to monitor cytotoxicity in HepG2 cells - 8 hour (AID 1224890). Note: nearly all actives have a fitted effect of over 45% in size. The procedure, abridged:
as §3

Experiment [11] is described as follows: qHTS assay to identify small molecule antagonists of the estrogen receptor alpha (ER-alpha) signaling pathway using the BG1 cell line in the presence of 0.1 nM 17-beta-estradiol - cell viability counter screen (AID 1259241). Note: nearly all actives have a fitted effect of over 40% in size. Note: potency is the fitted concentration of half-maximal effect. The procedure, abridged:
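Cytotoxicity counter-screen: live-cell protease activity measured by fluorescence (30 min reagent step) in the same wells. Cells were VM7Luc4E2 with endogenous ER-alpha and ERE-driven luciferase, treated 22 hr at 37C alongside 0.1 nM 17beta-estradiol final.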

Experiment [12] in a line: qHTS assay to identify small molecule antagonists of the androgen receptor (AR) signaling pathway using the MDA cell line in the presence of 0.5 nM R1881 - cell viability counter screen (AID 1259242). Note: nearly all actives have a fitted effect of over 45% in size. A digest of the protocol: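 qHTS format. MDA-kb2 (MMTV-luc, AR/GR responsive) + cpd + 0.5 nM R1881 final, 16 hr 37C/0% CO2 → CellTiter-Fluor 30 min → fluorescence intensity.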

Experiment [13] is described as follows: qHTS assay to identify small molecule HDAC inhibitors (AID 1259364).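 Note: wild-type HCT-116 cells with endogenous class I/II HDAC activity; top concentration of the series differs between compounds; nearly all actives have a fitted effect of over 45% in size.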 A digest of the protocol: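 Quantitative high-throughput format: overnight-seeded HCT-116 cells got compounds for 2 hr at 37C; HDAC-Glo I/II reagent added, 30 min RT, luminescence measured.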
Experiment [14] in a line: qHTS assay to identify small molecule HDAC inhibitors - cell viability counter screen (AID 1259365). The procedure, abridged:
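CellTiter-Glo luminescence (30 min, room temperature) reported viability after a 2 h compound exposure at 37 C. Cells: wild-type HCT-116, 1,500 per well, seeded the night before.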

Experiment [15] is described as follows: qHTS assay to identify small molecule agonists of the sonic hedgehog signaling (Shh) pathway - cell viability counter screen (AID 1259366). Note: nearly all actives have a fitted effect of over 50% in size. Note: potency is the fitted concentration of half-maximal effect. The procedure, abridged: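 Cytotoxicity counter screen: CellTiter-Fluor reagent added after 23 h compound exposure, then 1 h at 37C and fluorescence read. Cells were 3T3 Gli1-Luc, seeded 2,000 per well and dosed 4 h post-plating.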

Experiment [16] is described as follows: qHTS assay to identify small molecule antagonists of the sonic hedgehog signaling (Shh) pathway - cell viability counter screen (AID 1259367). Note: nearly all actives have a fitted effect of over 55% in size. Note: potency is the fitted concentration of half-maximal effect. A digest of the protocol:
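Tox21 library chemicals were tested on a Gli1-Luc NIH/3T3 clone (2,000 cells/well) stimulated by conditioned medium; viability was quantified as fluorescence from CellTiter-Fluor reagent added at 23 hr.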

In experiment [17] the target is Estrogen receptor (Homo sapiens) (UniProt P03372). The experiment is described as follows: qHTS assay to identify small molecule antagonists of the estrogen receptor alpha (ER-alpha) signaling pathway using the BG1 cell line in the presence of 0.1 nM 17-beta-estradiol (AID 1259244). Note: nearly all actives have a fitted effect of over 50% in size. Note: potency is the fitted concentration of half-maximal effect. The procedure, abridged: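 Reporter is a stably transfected luciferase under four estrogen responsive elements in VM7Luc4E2 cells expressing native full-length ER-alpha; inhibition of 0.1 nM (final) 17beta-estradiol-driven signal over 22 h is read by luminescence.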
Sequence of Estrogen receptor (Homo sapiens) (P03372 whole entry, looked up): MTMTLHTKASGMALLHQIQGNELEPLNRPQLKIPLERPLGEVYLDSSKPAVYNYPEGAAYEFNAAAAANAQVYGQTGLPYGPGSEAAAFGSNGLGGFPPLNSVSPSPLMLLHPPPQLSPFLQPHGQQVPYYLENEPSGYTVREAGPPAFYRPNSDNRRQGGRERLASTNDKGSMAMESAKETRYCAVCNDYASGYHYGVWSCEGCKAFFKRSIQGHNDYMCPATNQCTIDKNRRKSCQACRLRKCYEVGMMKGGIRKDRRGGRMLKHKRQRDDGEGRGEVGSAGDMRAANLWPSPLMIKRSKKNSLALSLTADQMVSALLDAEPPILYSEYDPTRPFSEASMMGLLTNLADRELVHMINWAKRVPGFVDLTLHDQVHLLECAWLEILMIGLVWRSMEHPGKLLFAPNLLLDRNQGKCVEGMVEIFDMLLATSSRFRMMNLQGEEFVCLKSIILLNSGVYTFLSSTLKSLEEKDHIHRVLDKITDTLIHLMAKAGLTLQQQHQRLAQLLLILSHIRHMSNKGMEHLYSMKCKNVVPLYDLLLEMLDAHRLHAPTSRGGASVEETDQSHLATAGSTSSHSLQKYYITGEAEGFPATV

Experiment [18] in a line: qHTS assay to identify small molecule phospholipidosis (PLD) inducers (AID 1259344; active = well fitted curve in the direction sought with a large enough effect; an effect the other way counts as inactive or inconclusive). The procedure, abridged: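 Image-based: LipidTOX Red pit count/intensity per well and per cell; HepG2, 24 h compound at 37 C, PFA fixation, Hoechst counterstain.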
Experiment [19] concerns the target Androgen receptor (Homo sapiens) (UniProt P10275). The experiment is described as follows: qHTS assay to identify small molecule antagonists of the androgen receptor (AR) signaling pathway using the MDA cell line in the presence of 0.5 nM R1881 (AID 1259243). Note: nearly all actives have a fitted effect of over 50% in size. The procedure, abridged: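 Antagonist mode quantitative HTS in MDA-kb2 MMTV-luciferase cells, agonist R1881 at 0.5 nM final, 16 hr exposure at 37C and 0% CO2, luminescent detection.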

Sequence of Androgen receptor (Homo sapiens) (P10275 whole entry, looked up): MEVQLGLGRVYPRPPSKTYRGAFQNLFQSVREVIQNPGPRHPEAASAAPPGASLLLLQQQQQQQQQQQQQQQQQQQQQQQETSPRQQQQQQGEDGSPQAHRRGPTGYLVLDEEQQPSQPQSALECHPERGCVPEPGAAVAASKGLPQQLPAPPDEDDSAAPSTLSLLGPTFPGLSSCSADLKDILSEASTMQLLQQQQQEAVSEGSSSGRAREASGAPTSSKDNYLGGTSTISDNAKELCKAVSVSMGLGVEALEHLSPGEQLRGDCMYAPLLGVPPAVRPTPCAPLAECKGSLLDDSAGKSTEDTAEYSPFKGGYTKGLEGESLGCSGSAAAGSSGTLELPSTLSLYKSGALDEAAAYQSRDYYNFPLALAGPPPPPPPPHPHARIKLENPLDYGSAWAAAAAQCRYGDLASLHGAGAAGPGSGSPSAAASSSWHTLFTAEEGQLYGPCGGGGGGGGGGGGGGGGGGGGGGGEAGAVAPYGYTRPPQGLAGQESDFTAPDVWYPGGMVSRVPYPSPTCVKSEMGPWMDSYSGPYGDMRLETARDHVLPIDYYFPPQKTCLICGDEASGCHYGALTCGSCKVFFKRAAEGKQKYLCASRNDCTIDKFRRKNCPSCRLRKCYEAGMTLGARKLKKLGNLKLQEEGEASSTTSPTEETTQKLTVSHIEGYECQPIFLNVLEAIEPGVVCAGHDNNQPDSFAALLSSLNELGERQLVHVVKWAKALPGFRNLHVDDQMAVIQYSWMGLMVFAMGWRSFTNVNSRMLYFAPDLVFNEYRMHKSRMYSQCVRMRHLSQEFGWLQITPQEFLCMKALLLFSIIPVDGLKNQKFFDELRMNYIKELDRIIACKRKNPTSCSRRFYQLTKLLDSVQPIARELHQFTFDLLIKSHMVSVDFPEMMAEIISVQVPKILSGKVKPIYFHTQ

As to `CCCCC(CC)COC(C)=O` (stereo unspecified), the Potency result in [1], in experiment [2], in experiment [3], in experiment [4], in experiment [5] and in experiment [6] was “inactive” each time. Besides, the Potency entry in [7], in experiment [8], in experiment [9], in [10], in experiment [11] and in experiment [12] was “inactive” each time. The Potency entry in [13], in experiment [15] and in experiment [16] was “inactive” each time. Further, in experiment [14], the compound was classed as inactive.

With `NCCc1ccc(O)c(O)c1`, the Potency result in experiment [1], in experiment [2], in experiment [3], in experiment [4], in experiment [5] and in experiment [6] was “inactive” in each case. Further, the Potency result in experiment [7], in experiment [8], in [9], in [10], in experiment [12] and in [13] was “inactive” throughout. Moreover, the Potency was 34.5 µM (active) in experiment [11]; 2.44 µM (active) in experiment [17]; 24.4 µM (active) and inactive in experiment [15]; 30.7 µM (active) and inactive in experiment [16]. Moreover, the compound was called inactive in [18] and in experiment [14].

`S=c1nc[nH]c2nc[nH]c12`: the Potency result in experiment [1], in [2], in experiment [3], in experiment [4], in experiment [5] and in experiment [7] was “inactive” in each case. In addition, the Potency entry in [8], in experiment [9], in [10], in experiment [11], in [12] and in [17] was “inactive” each time. In addition, the Potency entry in [13], in experiment [15] and in [16] was “inactive” throughout. Moreover, in experiment [6], the Potency was 19 µM (active). Moreover, the call in experiment [18] and in experiment [14] was inactive.

`O=C(O)c1cc(-c2ccccc2)nc2ccccc12`: the Potency result in [1], in [2], in [3], in [4], in experiment [5] and in experiment [6] was “inactive” each time. Moreover, the Potency result in experiment [7], in experiment [8], in experiment [9], in [10], in [11] and in experiment [12] was “inactive” each time. Further, the Potency result in experiment [15] and in experiment [16] was “inactive” throughout. In addition, the outcome in experiment [19], in [18] and in experiment [14] was inactive.

For the compound `O=[N+]([O-])c1cc(N(CCO)CCO)ccc1NCCO`, the Potency entry in experiment [1], in experiment [2], in [3], in [4], in experiment [5] and in [6] was “inactive” throughout. Also, the Potency entry in experiment [7], in experiment [8], in experiment [9], in [10], in experiment [15] and in experiment [16] was “inactive” throughout. Moreover, the Potency in [11] is 34.4 µM (active). In addition, in experiment [19], the outcome was inactive.

On to `COCC(C)O` (stereo unspecified), for which the Potency result in [1], in experiment [2], in experiment [3], in experiment [4], in experiment [5] and in [6] was “inactive” throughout. Further, the Potency result in experiment [7], in experiment [8], in experiment [9], in experiment [10], in experiment [11] and in experiment [12] was “inactive” throughout. Also, the Potency entry in [17], in experiment [13], in experiment [15] and in experiment [16] was “inactive” each time. Moreover, in experiment [14], the compound was called inactive.

Consider `ClC1=C(Cl)C(Cl)(Cl)C(Cl)=C1Cl`, for which the Potency result in [1], in experiment [3], in experiment [4], in experiment [5], in experiment [7] and in experiment [8] was “inactive” in each case. The Potency result in experiment [9], in experiment [10], in experiment [11], in [12], in experiment [17] and in [13] was “inactive” in each case. In addition, the Potency entry in experiment [15] and in experiment [16] was “inactive” in each case. In addition, the Potency in experiment [2] is 17.5 µM (active) and 34.7 µM (active). The outcome in experiment [14] was inactive.
